HepG2 tox – qHTS for Inhibitors of TGF-b: Cytotox Counterscreen; HepG2 CAGA-GFP viability, ATP luminescence, 18 h; Potency, µM (highest dose often 46.1 µM), inactives show top-dose activity change, negative = cytotoxicity, actives largely listed as cytotoxic; 410,000 tested, 0.76% active
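HepG2 CAGA-GFP cells (1000/well, DMEM with 1% FBS) received compound, then TGF-beta at 500 pg/mL final, and were incubated 18 hours at 37 degrees C. Viability was read by CellTiter-Glo luminescence. Media-only wells were set as complete cell-killing and DMSO as no toxicity.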
TGFb inhibitor – qHTS for Inhibitors of TGF-b; 410,000 tested, 1.2% active; Potency, µM (highest dose often 46.1 µM), for the others: at the highest dose activity, negative = inhibition, most hits filed as inhibitors; AID 588855, 2011; HepG2 CAGA-GFP TGF-b/SMAD3 reporter, GFP fluorescence, 18 h; TGF-beta stimulated, 500 pg/mL final; further: on the % scale 0 is the no-effect control and ±100 the full control effect; nearly all actives have a fitted effect of over 65% in size
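Inhibition was scored as loss of TGF-beta-induced (500 pg/mL final, 18 hours, 37 degrees C) GFP in HEPG2 cells carrying a CAGA-GFP reporter, in DMEM with 1% FBS. Well GFP was summed per cell; Activity was normalised to unstimulated and stimulated DMSO wells, then concentration-response fitting.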
ATXN2 expr inh – Primary qHTS for Inhibitors of ATXN expression; HEK-293 ATXN2-luciferase reporter, luminescence, 24 h; Potency, µM (titrated, usually from 57 µM), for the others: at the highest dose activity change, negative = inhibition, most hits filed as inhibitors; 360,000 tested, 0.72% active; AID 1745845, 2022; further: on the % scale 0 is the no-effect control and ±100 the full control effect; nearly all actives have a fitted effect of over 55% in size
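qHTS (up to 57 uM final) was run with 24 h compound exposure of reporter cells at 37 °C. Each well was multiplexed: SteadyGlo luminescence measured ATXN2-luciferase expression after a fluorogenic Gly-Phe-AFC viability readout (25 uM final).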
S2 tox – Viability Counterscreen for Primary qHTS for Inhibitors of ATXN expression; S2 cells (HEK-293 line with an ATXN2-luciferase reporter) viability, CellTiter-Fluor protease fluorescence, 24 h; Potency, µM (titrated, usually from 56.7 µM), hits mostly cytotoxic; 400,000 tested, 0.49% active; further: nearly all actives have a fitted effect of over 40% in size
GLP1R inv ag – qHTS of GLP-1 Receptor Inverse Agonists (Inhibition Mode); HEK293 GLP-1R CRE-luciferase, luminescence, 24 h; GLP-1R form is constitutively active; 410,000 tested, 1.6% active; AID 624417, 2012; Potency, µM (top dose mostly 38.3 µM), without a hit: at the highest dose activity change, negative = inhibition, most hits filed as inhibitors; further: on the % scale 0 is the no-effect control and ±100 the full control effect; nearly all actives have a fitted effect of over 55% in size
Target sequence (P43220 whole entry, looked up): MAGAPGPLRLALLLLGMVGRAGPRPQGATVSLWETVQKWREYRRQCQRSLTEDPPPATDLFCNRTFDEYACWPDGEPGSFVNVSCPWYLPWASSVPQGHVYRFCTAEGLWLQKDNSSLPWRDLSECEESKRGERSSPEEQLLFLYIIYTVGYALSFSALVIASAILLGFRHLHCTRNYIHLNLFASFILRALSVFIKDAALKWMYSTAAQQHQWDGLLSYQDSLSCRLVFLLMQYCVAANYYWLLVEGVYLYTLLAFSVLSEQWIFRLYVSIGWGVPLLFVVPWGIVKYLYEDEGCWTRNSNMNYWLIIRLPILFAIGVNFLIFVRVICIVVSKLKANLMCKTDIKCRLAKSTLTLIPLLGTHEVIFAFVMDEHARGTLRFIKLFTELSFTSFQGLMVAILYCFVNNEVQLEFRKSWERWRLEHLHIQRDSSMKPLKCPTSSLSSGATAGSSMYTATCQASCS
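Seeding at 200 cells/uL, 12 h culture, 24 hr compound treatment, then luciferase reagent and a luminescence read; cells are HEK293 stably expressing a constitutively active GLP-1R plus cAMP-responsive luciferase.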
GLP1R ag – qHTS of GLP-1 Receptor Agonists | Glucagon-like peptide 1 receptor (Homo sapiens), P43220 | HEK293 GLP-1R CRE-luciferase, luminescence, 4-6 h; cells express a hypersensitive GLP-1R form | Potency, µM (titrated, usually from 45.6 µM), without a hit: top-dose activation, hits mostly activators | 380,000 tested, 0.007% active; further: % of control where 0% means no effect
The depositor's hits bear a star; i = inactive; ? = inconclusive; . = not tested or not shown; ! = not active in a repeat. In the library only some 3.7% were active in any assay of this set; here they are far more common. The call rests on the fitted dose curve; in most records, active means well fitted curve in the direction sought with a large enough effect; inconclusive means small, poorly fitted or top-dose-only effect, or another doubt; inactive means no such curve, though single readings can be large; an effect the other way counts as inactive or inconclusive. Potency means the concentration at half of the fitted maximal effect.

SMILES	HepG2 tox	TGFb inhibitor	ATXN2 expr inh	S2 tox	GLP1R inv ag	GLP1R ag
O=C1CC(c2nnc(Cc3ccc(F)cc3Cl)o2)CN1c1ccccc1 (stereo not given)	-9%	-33%	8%	i	-14%	.
COc1ccc(OCC2c3cc(OC)c(OC)cc3CCN2C(=O)COc2ccc(Cl)cc2Cl)cc1 (stereo not given)	-7%	0%	-9%	?	?	9%
N#Cc1c(N)[nH]c(=S)c(C#N)c1-c1ccccc1	11%	-1%	-4%	i	0%	3%
CCOc1cc(C2C(C#N)=C(N)OC(C)=C2C(C)=O)cc(Br)c1O (stereo not given)	-5%	?	1%	i	-3%	0%
CCN(CC)CCN(C(=O)c1cc2ccccc2cc1OC)c1nc2ccc(F)cc2s1	-17%	?	-28%	i	5µM*	-6%
O=[N+]([O-])c1ccc(O/N=[N+](\[O-])N2CCN(c3ccccc3)CC2)c([N+](=O)[O-])c1	-25%	11µM*	.	.	.	.
CC(C)(CO)C(O)C(=O)NCCCC(=O)O (stereo not given)	.	.	.	.	.	0%
CCc1ccc(NC(=O)CSC2=Nc3ccccc3C3=NC(CC(=O)NCc4ccc5c(c4)OCO5)C(=O)N23)cc1 (stereo not given)	-29%	-33%	8%	25µM*	-14%	.
COc1ccc(-c2[nH]c(-c3ccccc3)nc2SCC(=O)NC2CCCC2)cc1	-31%	-43%	-16%	?	10µM*!	2%
O=C(CN1C(=O)c2ccccc2S1(=O)=O)Nc1ncccn1	-15%	-5%	-8%	i	0%	-1%
CCOC(=O)c1c(S(=O)(=O)N2CCCC(C(=O)Nc3ccc(OCC)cc3)C2)c(C)n(C)c1C (stereo not given)	-4%	-5%	-3%	i	-3%	.
COc1ccc(OC)c(CCNC(=O)c2c(C)nn(-c3ccc(F)cc3)c2-n2cccc2)c1	-2%	?	-38%	?	?	6%
CS(=O)(=O)Oc1ccc2c(NC(N)=O)c(C(=O)c3ccc(Cl)cc3Cl)oc2c1	.	.	119%	.	.	.
O=C(NCc1cccnc1)/C(=C\c1ccc(-c2ccc(Cl)c(Cl)c2)o1)S(=O)(=O)c1ccccc1	-103%	4.5µM*	13µM*	.	?	-34%
COc1cc(=O)n2c(c1C(=O)N(C)Cc1cscn1)CCN(Cc1c(C)[nH]c3ccccc13)CC2	.	.	.	i	.	.
COc1ccc(NC(=O)COC(=O)c2c3c(nc4ccccc24)CCCC3)cc1	-23%	-9%	?	i	?	-18%
COc1ccc(-c2nc(C(=O)NCC3CCCO3)cc3c2[nH]c2ccccc23)cc1 (stereo not given)	-23%	11%	?	?	10µM*	-5%
O=S(=O)(c1ccc(OC(F)(F)F)cc1)N1CCN(c2nc(-c3cccs3)nc3ccccc23)CC1	-18%	0%	.	.	.	.
CCOc1cccc(CNc2ccc(O)cc2)c1OCc1ccc(Cl)cc1Cl	-38%	?	?	?	?	14%
O=C(CNC(=O)OCc1ccccc1)NCC(=O)N1CCCC1C(=O)OCc1ccccc1 (stereo not given)	11µM*	?	-12%	i	31%	-21%
Cc1cc(-c2ccc(S(=O)(=O)Nc3ccc(Cl)cc3C)cc2)on1	-31%	13µM*	.	.	?	.
Clc1ccc(-c2nnc(NC3=NCCCCC3)o2)cc1	-37%	-5%	?	i	4.5µM*	-18%
Cc1cc2ccccc2c[n+]1C1CCCCC1	-35%	?	.	.	.	.
O=C(C[N+]1(CCO)CCOCC1)c1ccc2ccccc2c1	14%	23%	.	.	.	.
Nc1cccc2nc3ccccc3cc12	14%	?	7.9µM*	.	?	-21%
SMILES	HepG2 tox	TGFb inhibitor	ATXN2 expr inh	S2 tox	GLP1R inv ag	GLP1R ag
O=C(COc1ccccc1)Nc1cc(C(F)(F)F)ccc1N1CCCC1	-2%	?	?	i	13µM*	3%
O=C(OCn1ncc(Cl)c(Cl)c1=O)c1cccc(C(F)(F)F)c1	7.1µM*	?	?	.	?	-17%
CCOC(=O)/C(=N\Nc1cc(Cl)ccc1Cl)N1CCOCC1	-11%	1%	-4%	i	-17%	11%
CN(CCO)c1cc(Sc2nc3ccccc3s2)c2nonc2c1[N+](=O)[O-]	-99%	?	10µM*	14µM*	?	-16%
Clc1ccc(-c2cn3ncsc3n2)cc1	-12%	-16%	11%	i	15%	.
Cc1ccc(Nc2cc(C(=O)NCc3cccs3)c3ccccc3n2)c(C)c1	-13%	0%	-6%	i	2µM*	.
Cc1ccc(-c2nc(-c3ccccn3)no2)cc1Cl	11µM*	-2%	10µM*	i	1.6µM*	-6%
COc1ccc(NC(=O)Cc2c(C)n(C(=O)c3ccc(Cl)cc3)c3ccc(OC)cc23)cc1	0%	-8%	5%	i	?	18%
CCn1nc(C)cc1-c1nnc(Sc2ncc([N+](=O)[O-])s2)n1C	4µM*	2.8µM*	.	3.5µM*	?	-7%
Cc1ccc(/C=C2\SC(=S)N(CCCC(=O)Nc3cccnc3)C2=O)cc1	-1%	-17%	3.5µM*	?	?	-4%
C[Se]CC[C@H](N)C(=O)O	.	.	.	.	.	1%
CCCCCOc1ccccc1/C(=C\SC)n1ccnc1	.	.	-13%	i	.	.
O=C(Nc1cccc2ncccc12)c1ccc([N+](=O)[O-])o1	13µM*	13µM*	21%	i	49%	1%

From PubChem BioAssay
